In assay [1] the test system is JEG-3. Briefly: Primary qHTS to identify gynecologic anti-cancer compounds using libraries of approved drugs and bioactive compounds (AID 1345084). Note: nearly all actives have a fitted effect of over 55% in size. Note: potency is the fitted concentration of half-maximal effect. The following applies: Gynecologic cancer cell panel viability, ATPlite luminescence, 48 h; series mostly up to 57.5 µM. In a few lines:
(§1)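 Cytotoxicity screen measuring ATP content by luciferase luminescence. Each compound is applied at five concentrations for 48 h at 37 C with 5% CO2.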

The test system of assay [2] is OV90. Described as above. As to conditions: Gynecologic cancer cell panel viability, ATPlite luminescence, 48 h; series mostly up to 57.5 µM. In a few lines:
as §1

The subject of assay [3] is PA-1. The description is as above. As to conditions: Gynecologic cancer cell panel viability, ATPlite luminescence, 48 h; series mostly up to 57.5 µM. In a few lines: as §1
In assay [4] the test system is SKOV3. The description is as above. As to conditions: Gynecologic cancer cell panel viability, ATPlite luminescence, 48 h; series mostly up to 57.5 µM. The essentials:
as §1
On the technique in general: In ATP-based viability assays light output follows the ATP content of the culture.

For assay [5], the system named is Tov-21-G. The description is as above. As to conditions: Gynecologic cancer cell panel viability, ATPlite luminescence, 48 h; series mostly up to 57.5 µM. In a few lines:
as §1

Assay [6] relates to Tov112D. The description is as above. As to conditions: Gynecologic cancer cell panel viability, ATPlite luminescence, 48 h; series mostly up to 57.5 µM. In a few lines: as §1
Assay [7] concerns astro. In words: Drug repurposing screens with cells derived from glioblastoma tumor samples (AID 1345199). For activity, negative = cell killing: % is set by controls: 0 for no effect and ±100 for the full control effect. Note: nearly all actives have a fitted effect of over 40% in size. Note: potency is the fitted concentration of half-maximal effect. The following applies: viability, ATP luminescence, 48 h; series mostly up to 45.9 µM. The essentials:
(§2)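 Primary testing used CD133+ neurospheres from four GBM patients, seven concentrations, 48 h exposure and ATP-based viability; confirmation added three slower-growing patient lines.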

Experiment in assay [8]: as above
The following applies: GBM patient neurospheres viability, ATP luminescence, 48 h. In a few lines: as §2

Assay [9] addresses Nuclear receptor subfamily 1 group I member 2 (Rattus norvegicus) (UniProt Q9R1A7). Briefly: qHTS assay for small molecule activators of the rat pregnane X receptor (rPXR) signaling pathway (AID 651751; call rule not given here; note: 0% is about no effect). As to conditions: rPXR reporter cells, luciferase (One-Glo), 24 h. (In general: In qHTS, concentration-response curves come from the screen itself.)
The nature of assay [10]: qHTS assay to identify inhibitors of the type 1 interferon - major histocompatibility complex class I in skeletal muscle: Counter screen cell viability and HiBit confirmation (AID 1347412). Note: % is set by controls: 0 for no effect and ±100 for the full control effect; nearly all actives have a fitted effect of over 60% in size. The following applies: iHSKM muscle cells + IFN-b, HiBiT or CellTiter-Glo, 24 h; Potency: HiBiT unless noted; Viability, at 45.9 µM (top of the series). In a few lines:
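HLA-B*08:01–HiBiT knock-in immortalized human myoblasts (C25cl48) stimulated with 4.0 ng/ml human IFN-beta and dosed with compound in a 12-point 1:3 titration (top final 46 uM). After 24 hrs at 37 C, HiBiT lytic luminescence or CellTiter Glo ATP read out.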

Where [11] appears, read: at 45.9 µM (top of the series), tumour line B.
[12] abbreviates: at 46.1 µM (top of the series), tumour line C.
Setting [13] is: at 45.9 µM (top of the series), tumour line D.
The mark [14] stands for this setting: at 46 µM (top of the series), tumour line A.
[15] abbreviates: at 21.2 µM (top of the series), tumour line B.
Where [16] appears, read: at 21.2 µM (top of the series), tumour line D.
Setting [17] is: at 20 µM (top of the series), tumour line C.

“And” between values parts separate entries of the source, which are not always exact repeats. Equal entries are not always repeated. Unmarked numbers belong to inactive results. Records with an inconclusive call do not appear. The source made the active and inactive calls. Unless noted, calls come from the whole dose curve; as a rule, active = well fitted curve in the direction sought with a large enough effect; inconclusive = small, poorly fitted or top-dose-only effect, or another doubt; inactive = no such curve, though single readings can be large; an effect the other way counts as inactive or inconclusive.

Sequence of Nuclear receptor subfamily 1 group I member 2 (Rattus norvegicus) (Q9R1A7 whole entry, looked up): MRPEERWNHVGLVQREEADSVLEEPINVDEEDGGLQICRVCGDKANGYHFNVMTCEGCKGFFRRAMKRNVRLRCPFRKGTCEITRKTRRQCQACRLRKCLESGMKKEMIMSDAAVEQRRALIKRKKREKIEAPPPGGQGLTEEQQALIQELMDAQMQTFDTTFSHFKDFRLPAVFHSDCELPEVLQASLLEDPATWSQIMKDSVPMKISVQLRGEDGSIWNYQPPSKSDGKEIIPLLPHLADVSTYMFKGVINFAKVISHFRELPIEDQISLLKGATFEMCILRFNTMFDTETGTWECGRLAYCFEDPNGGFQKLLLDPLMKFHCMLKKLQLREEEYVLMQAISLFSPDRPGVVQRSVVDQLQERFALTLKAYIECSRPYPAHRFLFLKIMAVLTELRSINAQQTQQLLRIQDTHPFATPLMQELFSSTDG

`CC(Cc1cccc(C(F)(F)F)c1)NCCOC(=O)c1ccccc1` (stereo unspecified): the Potency result in assay [1], in assay [2], in assay [3], in assay [4], in assay [5] and in [6] was “inactive” in each case. Also, the Potency entry in [7] is “inactive”.

Regarding `CCOC(=O)COc1ccc2c(C)c(CCN(CC)CC)c(=O)oc2c1Cl`, the Potency result in [1], in assay [2], in assay [3], in assay [6] and in assay [7] was “inactive” in each case. In addition, the Potency in [4] is 15.8 µM (active); in assay [8] (tumour line A), 11.2 µM (active). For the same molecule, the activity, negative = cell killing is -13.9% in [8] (setting [11]) and -21.4% in [8] (setting [12]).

For the molecule `CCCCc1nc(Cl)c(CO)n1Cc1ccc(-c2ccccc2-c2nn[nH]n2)cc1`, the Potency result in assay [1], in assay [2], in assay [3], in assay [4], in assay [5] and in assay [6] was “inactive” throughout. Also, in assay [7], the Potency entry is “inactive”. Besides, the results for the activity, negative = cell killing in [8] (setting [11]), in assay [8] (setting [13]) and in assay [8] (setting [12]) were -2.59%, -10.9% and -14.8%, respectively.

Consider `CN(C)C(=S)SC(=S)N(C)C`, for which the Potency result in assay [1] and in [7] was “inactive” in each case. The Potency is 7.94 µM (active) in assay [2], 11.2 µM (active) in [4], 8.91 µM (active) in [5] and 28.2 µM (active) in assay [6]. For the same molecule, the activity, negative = cell killing in assay [8] (setting [11]) was -2.75%; in assay [8] (setting [13]), -2.32%; in [8] (setting [14]) it was -14.5%; in assay [8] (setting [12]), -7.02%. Also, the max response in assay [9] was -1.67%.

On to `O=C1OC(c2ccc(O)cc2)(c2ccc(O)cc2)c2ccccc21`, for which the Potency result in [1], in assay [3], in [5] and in [6] was “inactive” in each case. Also, the Potency in [2] is 28.2 µM (active). For the same molecule, the activity, negative = cell killing in [8] (setting [11]) was -16.9%; in assay [8] (setting [13]), -16.2%; in assay [8] (setting [12]) it was 2.26%. For the same molecule, the max response in assay [9] is 7.44% and -0.397%.

For the molecule `C[C@]12CC[C@H]3[C@@H](CCC4=CC(=O)CC[C@@]43C)[C@@H]1CC[C@@H]2C(=O)CO`, the Potency entry in assay [1], in [2], in assay [5], in [6] and in [7] was “inactive” throughout. The Potency in assay [3] was 22.4 µM (active). For the same molecule, the results for the activity, negative = cell killing in assay [8] (setting [15]) and in [8] (setting [16]) were -21.2% and -27.5%, respectively.

For `CCOc1ccc(Cc2nccc3cc(OCC)c(OCC)cc23)cc1OCC`, the Potency entry in [1] and in assay [5] was “inactive” each time. Besides, the results for the Potency in assay [2] and in assay [4] were 7.08 µM (active) and 2.24 µM (active), respectively. In assay [8] (setting [17]), the activity, negative = cell killing was 6.5%.

In the case of `COC1=CC(=O)C[C@@H](C)[C@]12Oc1c(Cl)c(OC)cc(OC)c1C2=O`, the Potency entry in assay [1], in [2] and in assay [4] was “inactive” in each case. For the same molecule, the activity, negative = cell killing in [8] (setting [11]) was -17.6%; in assay [8] (setting [13]) it was -7.65%; in [8] (setting [12]), -2.75%.

As for `C[C@]12C=CC(=O)C=C1CC[C@@H]1[C@@H]2[C@@H](O)C[C@@]2(C)[C@H]1CC[C@]2(O)C(=O)CO`, the Potency result in [1], in [2], in assay [4], in [5], in [6] and in assay [7] was “inactive” throughout. Moreover, the Potency result in [10] is “inactive”. Moreover, the activity, negative = cell killing in assay [8] (setting [11]) is -12.2%; in [8] (setting [13]), -11.3%; in [8] (setting [14]), -29.3%; in [8] (setting [12]) it was -10.5%.

As for `C#C[C@]1(O)CC[C@H]2[C@@H]3CCc4cc(OC5CCCC5)ccc4[C@H]3CC[C@@]21C`, the Potency entry in [1], in [5] and in [6] was “inactive” throughout. Further, the Potency in assay [2] is 20 µM (active); in assay [8] (tumour line A) it was 4.47 µM (active); in assay [8] (tumour line B), 10 µM (active); in assay [7], 22.4 µM (active). Also, the activity, negative = cell killing in [8] (setting [12]) is -25.1%.

For the molecule `CNCC[C@@H](Oc1ccccc1C)c1ccccc1`, the Potency entry in assay [1], in [2], in assay [3], in assay [6] and in [7] was “inactive” throughout.

Regarding `Oc1c(I)cc(I)c2cccnc12`, the Potency result in assay [1], in [2], in assay [4] and in assay [6] was “inactive” throughout.

As for `CCN1CCC[C@H]1CNC(=O)c1c(OC)ccc(Br)c1OC`, the Potency result in assay [1], in [2], in [3], in assay [5], in assay [6] and in assay [7] was “inactive” throughout. Further, the figures for the activity, negative = cell killing in assay [8] (setting [11]), in [8] (setting [13]) and in assay [8] (setting [12]) were -5.99%, -23.8% and -7.43%, respectively.

Take `CC(=O)OCC(=O)NCCCOc1cccc(CN2CCCCC2)c1`: the Potency result in [1], in assay [2], in assay [3], in assay [5], in assay [6] and in [7] was “inactive” in each case. The activity, negative = cell killing in assay [8] (setting [11]) was 0.906% and -1.58%; in assay [8] (setting [13]) it was -12.4% and -6.14%; in [8] (setting [14]), -17.5%; in assay [8] (setting [12]), -13.4% and 4.52%.

As for `CN1[C@@H]2CC[C@H]1CC(OC(=O)c1c[nH]c3ccccc13)C2` (stereo partly specified), the Potency result in assay [1], in assay [2], in assay [3], in assay [5], in assay [6] and in assay [7] was “inactive” in each case. The activity, negative = cell killing in [8] (setting [11]) was 0.619%; in assay [8] (setting [13]) it was -12.6%; in [8] (setting [12]), 13.1%. Also, in [8] (tumour line A), the Potency was 11.2 µM (active).

As for `C[C@]12CC[C@@H]3c4ccc(O)cc4CC[C@H]3[C@@H]1C[C@@H](O)[C@@H]2O`, the Potency entry in assay [1], in [2], in assay [4], in [5], in assay [6] and in assay [7] was “inactive” each time. For the same molecule, the figures for the activity, negative = cell killing in assay [8] (setting [11]), in assay [8] (setting [13]) and in assay [8] (setting [12]) were -9.53%, -17.2% and 22.1%, respectively.

With `CC(=O)Oc1ccc2c(c1)CC[C@@H]1[C@@H]2CC[C@]2(C)[C@@H](O)CC[C@@H]12`, the Potency entry in assay [1], in assay [2], in [4] and in assay [5] was “inactive” each time. Also, in assay [8] (setting [12]), the activity, negative = cell killing was -5.95%. Also, the Potency in [8] (tumour line A) is 12.6 µM (active).

For `CN(C/C=C/c1ccccc1)Cc1cccc2ccccc12`, the Potency entry in assay [1], in [2], in [3], in [5], in assay [6] and in assay [7] was “inactive” throughout. The activity, negative = cell killing in assay [8] (setting [11]) was -26.7%; in assay [8] (setting [13]) it was -18.5%; in assay [8] (setting [12]), -27.1%.

Take `CCCOC(C(=O)OC1CCN(C)CC1)(c1ccccc1)c1ccccc1`: the Potency result in [1], in [3], in assay [4], in assay [5] and in [6] was “inactive” throughout.

On to `NCCc1ccn[nH]1`, for which the Potency entry in assay [1], in [2], in [3], in [5], in assay [6] and in [7] was “inactive” in each case. The activity, negative = cell killing in [8] (setting [17]) is -4.24%; in assay [8] (setting [15]), -2.24%; in [8] (setting [16]), 2.99%; in [8] (at 21.3 µM (top of the series), tumour line A) it was -21.3%.

Source of the values: PubChem BioAssay (NCATS).
